Source: PubChem BioAssay AID2314 (National Center for Advancing Translational Sciences (NCATS), 2010)
Screen size: about 300,000 compounds; about 37,000 (12%) were called active. The full list was thinned out, with actives kept by preference. Values without a mark were called inactive. No stated cut-off is given here; in the data, active means max response mostly above about 13% (no sharp cut-off); inactive means mostly below about 14%.

Test: Cycloheximide Counterscreen for Small Molecule Inhibitors of Shiga Toxin; further: read at 38.3 µM for the half of the compounds with a filed dose; 0% is about no effect
Settings: cell reporter, cycloheximide protein synthesis inhibition counterscreen; stronger effect = higher value
`CC(C)C(NS(=O)(=O)c1ccc(-c2ccc(Br)cc2)cc1)C(=O)O` (stereo unspecified) showed a max response of 7.4%. `S=C(c1ccccc1)N1CCCC1` showed a max response of -0.586%. `COc1ccc(-c2ccc(C3C4C=CCCC4(C)C(=O)N3Cc3ccccc3)c(F)c2)cc1OC` (stereo unspecified) showed a max response of 12.4%. With `O=C(NCCc1ccccn1)c1ccc(COc2ccccc2)o1` the max response was 28.1% (active). `Cc1cc2c(cc1C)[n+](C)cn2CC(O)COCC1CC=CCC1` (stereo unspecified) gave a max response of -1.8%. With `CC(=O)c1ccc(NC(=O)CSC(=S)N2CCCC2)cc1` the max response was 20.5% (active). For `CCC1S/C(=N/N=C/c2ccco2)NC1=O` (stereo unspecified), the max response was 0.781%. Work on `O=C(CN1CCCC1)Nc1sc2c(c1C(=O)Nc1ccccc1)CCCC2` yielded a max response of 0.772%. `Cc1cc(OC(=O)c2c(Cl)cccc2Cl)nc(C)n1` showed a max response of -0.567%. For `CSCc1nnc(NC(=O)c2ccc(S(=O)(=O)N3CCCCC3C)cc2)o1` (stereo unspecified), the max response was -2.84%. In the case of `CCOC(=O)Cc1csc(NC(=O)Nc2ccccc2)n1`, the max response is reported as 21.8% (active). Compound `COc1cc(-c2nn3c(-c4cccc(C)c4)nnc3s2)cc(OC)c1OC` has a max response of -2.72%. Work on `O=C(Nc1ccccc1C(=O)NCC1CCCO1)c1ccccc1F` (stereo unspecified) yielded a max response of 14.1%. In the case of `CNS(=O)(=O)c1cccc(C(=O)NC2CCCc3ccccc32)c1` (stereo unspecified), the max response is reported as -2.97%. `CCn1c(=N)c(C(=O)NCCCOC)cc2c(=O)n3cccc(C)c3nc21` showed a max response of -3.15%. In the case of `O=C(c1cc(COc2cccc(C(F)(F)F)c2)on1)N1CCSCC1`, the max response is reported as -0.615%. Compound `COCC(C)NC(=O)c1ccc(Cl)c(Cl)c1` (stereo unspecified) has a max response of 0.894%. In the case of `Cc1ccc(CN2CCN(Cc3ccccc3-c3ccco3)CC2CCO)o1` (stereo unspecified), the max response is reported as -2.94%. With `Fc1ccc(-c2ccc(NCCN3CCOCC3)nn2)cc1` the max response was 34.4% (active). `Cc1noc(C)c1CSc1nc2cc(S(=O)(=O)N3CCOCC3)ccc2o1` gave a max response of -1.38%. Work on `Cc1cc(NC(=O)CSCc2ccccc2C)no1` yielded a max response of 12.4%. With `COc1cc(/C=N\Nc2ccc([N+](=O)[O-])cn2)ccc1OCC(=O)O` the max response was 15.7%. With `FC(F)(F)Oc1ccc(-c2cn3cccnc3n2)cc1` the max response was 50.9% (active). For `CCO[C@@H]1OC(C(N)=O)=C[C@H](c2ccc(Br)cc2)[C@H]1CCCO`, the max response was -0.863%. In the case of `O=C(CSc1nnc(-c2c[nH]c3ccccc23)n1-c1ccc(F)cc1)NCc1ccco1`, the max response is reported as 11.7% (active). `c1ccc(-n2ncc3c(N4CCCC4)ncnc32)cc1` showed a max response of 8.89%.
